Assay results taken from PubChem BioAssay AID504773 (Broad Institute, 2011).
Results with a measured potency or affinity are listed apart. The source made the active and inactive calls.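 The calls were made as follows: active = polarization signal falls with dose and the fitted half-maximal concentration is at or below ten times the sample's top valid dose; inconclusive = flat curve at 30 to 70% inhibition, or poor fit; inactive = signal rises, flat within 30%, or potency beyond limit.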

Each molecule was assayed against Golgi-associated PDZ and coiled-coil motif-containing protein (Homo sapiens) (UniProt Q9HD26) (assay: potency against CAL PDZ-peptide interaction – biochemical, fluorescence polarization, Cerulean-tagged CAL PDZ, cherry-picks, dose response (AID 504773)). Conditions: CAL PDZ-peptide binding, 1 h; series mostly up to 50 µM.

| Compound | outcome |
| --- | --- |
| O=C(c1ccc([N+](=O)[O-])cc1)N1CCC(Cc2ccccc2)CC1 | inactive |
| O=C(COC(=O)c1ccc(Cl)nc1)Nc1ccc(N2CCCCC2)cc1 | inactive |
| COc1ccc(Br)c(C(=O)NC2CCCC2)c1 | inactive |
| O=C(c1c(Cl)cccc1Cl)N1CCCCCC1 | inactive |
| C/C(=N\NC(=O)C(O)c1ccccc1)c1ccc(Cl)s1 (centres undefined) | inactive |
| COCCCNC(=O)c1cc(S(=O)(=O)N2CCOCC2)ccc1SCc1cccc(OC)c1OC | inactive |
| CCC(=O)N1CCC(C(N)=O)(N2CCCCC2)CC1 | inactive |
| O=C(O)c1ccc(S(=O)(=O)c2ccc3c(c2)C(=O)N(c2ccccc2[N+](=O)[O-])C3=O)cc1 | inactive |
| Cc1ccccc1CN(C)C(C)C(=O)Nc1ccccc1F (centres undefined) | inactive |
| COc1ccc(C(=O)Nc2ccc(S(=O)(=O)N3CCCC3)cc2)cc1[N+](=O)[O-] | inactive |
| O=C(/C=C/c1cccs1)Nc1scc(-c2ccccc2)c1C(=O)O | inactive |
| CCOC(=O)C1=C(C)OC(N)=C(C#N)C1c1cccc(C)c1 (centres undefined) | inactive |
| Fc1ccc(-n2c(-c3ccc4ccccc4n3)n[nH]c2=S)cc1Cl | inactive |
| Cc1nc(N)c(CC(Br)CBr)c(Cl)n1 (centres undefined) | inactive |
| CCOc1ccc(C(=O)NCC(=O)N2CCC(C)CC2)cc1OCC | inactive |
| CCn1ncc(Br)c1C(=O)Nc1cccc(F)c1 | inactive |
| O=C(COc1ccccc1)N1CCCCCCC1 | inactive |
| CCCSC1=N/C(=C\c2ccc([N+](=O)[O-])o2)C(=O)S1 | inactive |
| Cc1ccc2cc(C#N)c(N3CCCN(S(=O)(=O)c4ccccc4)CC3)nc2c1 | inactive |
